Experimental data taken from PubChem BioAssay (Tox21).
Values joined by “and” are separate entries in the source; they are usually repeats but may differ in a detail not shown here. Equal values may be shown once. Records with an inconclusive call do not appear. Where a call stands in place of a potency, no number is given. Where a structure was tested more than once in an assay, its records may differ in their call. Active and inactive are the calls of the source. Unless noted, calls come from the whole dose curve; as a rule, active = well fitted curve in the direction sought with a large enough effect in the repeat runs; inconclusive = weak or mixed curves; inactive = no such curve, though single readings can be large; an effect the other way counts as inactive or inconclusive.

What was measured:
[1] = qHTS assay to identify small molecule agonists of the RXR signaling pathway - cell viability counter screen (AID 1159529); note: nearly all actives have a fitted effect of over 50% in size; note: potency is the fitted concentration of half-maximal effect
Procedure, shortened: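 RXR-alpha-UAS-bla HEK 293T cells in medium with 2% charcoal-stripped FBS were pre-incubated 5 hr, then compound-treated 16 hr at 37 C. Viability was read by CellTiter-Glo luminescence in the same wells as the beta-lactamase assay, with tetraoctyl ammonium bromide as positive control.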

[2] = qHTS assay to identify small molecule antagonists of the retinoid acid receptor (RAR) signaling pathway - cell viability counter screen (AID 1159551); note: nearly all actives have a fitted effect of over 35% in size; note: potency is the fitted concentration of half-maximal effect
Procedure, shortened: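 C3RL4 RARE-luciferase cells, 1,000/well, incubated overnight, then dosed with compound plus 1 uM retinol (final). After 6 hr at 37 C, viability read by CellTiter-Glo ATP luminescence following 30 min at room temperature.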

[3] = qHTS assay to identify small molecule antagonists of the estrogen related receptor (ERR) signaling pathway from Tox21 library - cell viability counter screen (AID 1224834); note: nearly all actives have a fitted effect of over 30% in size; note: potency is the fitted concentration of half-maximal effect
Procedure, shortened: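 ERR reporter cells, 2,000 per well, rested 6 h, then exposed to compound in DMSO for 17.5 hours at 37 C. Viability read as fluorescence after 30 min with CellTiter-Fluor.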

[4] = qHTS assay to identify small molecule agonists of the constitutive androstane receptor (CAR) signaling pathway - cell viability counter screen (AID 1224836); note: nearly all actives have a fitted effect of over 45% in size; note: potency is the fitted concentration of half-maximal effect
Procedure, shortened: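 HepG2 cells stably carrying hCAR and a CYP2B6-2.2kb reporter; 15-concentration compounds plus PK11195 (final 0.75 uM), 23 hr at 37 C/5% CO2. Viability read by CellTiter-Fluor fluorescence.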

[5] = qHTS assay to identify small molecule antagonists of the constitutive androstane receptor (CAR) signaling pathway - cell viability counter screen (AID 1224837); note: nearly all actives have a fitted effect of over 45% in size; note: potency is the fitted concentration of half-maximal effect
Procedure, shortened: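 HepG2 cells stably carrying hCAR and CYP2B6-2.2kb reporter, stimulated with 50 nM CITCO and compounds at 15 concentrations for 23 h at 37 C. Viability measured by CellTiter-Fluor fluorescence.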

[6] = qHTS assay to identify small molecule antagonists of the estrogen related receptor signaling pathway with the pleiotropic PPARgamma coactivator (PGC) from Tox21 10K library - cell viability counter screen (AID 1224840; active = well fitted cell-killing curve with a large enough effect in the repeat runs, not every such curve was filed as active; note: nearly all actives have a fitted effect of over 40% in size; note: potency is the fitted concentration of half-maximal effect)
Procedure, shortened: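 PGC/ERR cells (2,000/well) plated 6 h, then compound-treated for 17.5 h at 37 C. Viability measured by CellTiter-Fluor fluorescence after 30 min at 37 C, multiplexed with the pathway assay.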

[7] = target: Thyrotropin receptor (Homo sapiens) (UniProt P16473); test: qHTS assay to identify small molecule agonists of the thyroid stimulating hormone receptor (TSHR) signaling pathway (AID 1224843; calls by dose curve; note: nearly all actives have a fitted effect of over 45% in size)
Chain of Thyrotropin receptor (Homo sapiens) (P16473 whole entry, looked up): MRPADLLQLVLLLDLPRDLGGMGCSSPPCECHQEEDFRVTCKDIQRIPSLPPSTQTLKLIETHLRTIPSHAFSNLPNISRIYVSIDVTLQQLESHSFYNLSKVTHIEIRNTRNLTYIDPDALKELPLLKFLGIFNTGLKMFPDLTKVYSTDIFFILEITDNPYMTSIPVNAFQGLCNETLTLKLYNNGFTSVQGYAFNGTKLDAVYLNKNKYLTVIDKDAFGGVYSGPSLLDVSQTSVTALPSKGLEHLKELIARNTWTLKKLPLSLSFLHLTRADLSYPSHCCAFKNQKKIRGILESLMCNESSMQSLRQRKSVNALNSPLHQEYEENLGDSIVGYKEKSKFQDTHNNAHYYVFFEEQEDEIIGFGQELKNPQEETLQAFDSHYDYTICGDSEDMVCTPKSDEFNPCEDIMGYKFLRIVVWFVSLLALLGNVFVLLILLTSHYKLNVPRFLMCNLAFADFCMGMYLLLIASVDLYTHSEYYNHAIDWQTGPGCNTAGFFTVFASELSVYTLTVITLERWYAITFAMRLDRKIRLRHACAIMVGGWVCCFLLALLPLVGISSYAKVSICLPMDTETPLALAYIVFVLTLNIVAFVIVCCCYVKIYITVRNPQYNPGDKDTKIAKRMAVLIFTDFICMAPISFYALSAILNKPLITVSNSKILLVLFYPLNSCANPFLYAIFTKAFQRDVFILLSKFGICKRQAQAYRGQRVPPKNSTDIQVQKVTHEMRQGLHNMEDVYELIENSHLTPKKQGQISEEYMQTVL
Procedure, shortened: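 TSHR-expressing HEK293 cells (800 per well) were exposed to compounds for 30 min at room temperature. cAMP was then detected by HTRF competition with cAMP-d2 and anti-cAMP cryptate, read after 1 h at room temperature. Fifteen concentrations, triplicate.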

[8] = target: Luciferin 4-monooxygenase (Photinus pyralis) (UniProt P08659); test: qHTS assay to identify small molecule inhibitors of firefly luciferase (AID 1224835); note: nearly all actives have a fitted effect of over 25% in size; note: potency is the fitted concentration of half-maximal effect
Chain of Luciferin 4-monooxygenase (Photinus pyralis) (P08659 whole entry, looked up): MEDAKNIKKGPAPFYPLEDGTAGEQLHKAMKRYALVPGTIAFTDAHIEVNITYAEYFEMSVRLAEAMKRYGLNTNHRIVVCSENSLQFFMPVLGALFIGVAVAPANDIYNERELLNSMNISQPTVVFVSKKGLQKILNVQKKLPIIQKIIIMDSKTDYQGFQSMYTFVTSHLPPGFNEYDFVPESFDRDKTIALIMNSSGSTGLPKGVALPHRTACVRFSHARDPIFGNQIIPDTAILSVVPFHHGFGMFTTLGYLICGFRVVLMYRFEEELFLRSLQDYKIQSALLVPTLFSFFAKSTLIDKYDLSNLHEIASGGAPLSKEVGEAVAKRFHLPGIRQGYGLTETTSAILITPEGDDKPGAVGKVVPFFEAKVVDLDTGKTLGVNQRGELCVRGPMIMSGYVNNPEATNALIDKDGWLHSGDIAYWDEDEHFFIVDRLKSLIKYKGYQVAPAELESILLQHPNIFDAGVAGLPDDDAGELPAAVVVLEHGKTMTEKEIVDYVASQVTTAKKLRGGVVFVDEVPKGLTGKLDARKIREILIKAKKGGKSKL
Procedure, shortened: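 Quantitative HTS format; KM concentrations of both substrates. Purified P. pyralis FLuc activity quantified from luminescence images.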

[9] = target: Nuclear receptor subfamily 1 group I member 3 (Homo sapiens) (UniProt Q14994); test: qHTS assay to identify small molecule antagonists of the constitutive androstane receptor (CAR) signaling pathway (AID 1224838); note: nearly all actives have a fitted effect of over 40% in size; note: potency is the fitted concentration of half-maximal effect
Chain of Nuclear receptor subfamily 1 group I member 3 (Homo sapiens) (Q14994 whole entry, looked up): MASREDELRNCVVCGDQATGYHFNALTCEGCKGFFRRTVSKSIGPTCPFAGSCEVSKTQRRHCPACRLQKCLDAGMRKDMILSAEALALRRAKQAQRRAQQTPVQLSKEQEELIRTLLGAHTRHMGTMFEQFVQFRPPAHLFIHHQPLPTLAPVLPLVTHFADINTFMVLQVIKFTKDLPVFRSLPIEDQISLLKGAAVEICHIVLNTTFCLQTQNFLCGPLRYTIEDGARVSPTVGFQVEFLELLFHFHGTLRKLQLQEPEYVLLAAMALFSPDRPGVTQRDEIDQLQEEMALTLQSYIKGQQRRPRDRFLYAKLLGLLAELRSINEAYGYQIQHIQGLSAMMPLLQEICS
Procedure, shortened: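 HepG2 cells stably carrying hCAR and a CYP2B6-2.2kb luciferase reporter, seeded 4 hrs before compound (15 concentrations). Stimulated with 50 nM CITCO for 24 hr at 37 C. ONE-Glo luminescence read after 30 min at room temperature.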

[10] = qHTS assay to identify small molecule antagonists of the estrogen related receptor signaling pathway with the pleiotropic PPARgamma coactivator (PGC) from Tox21 10K library (AID 1224841; call rule not given here; note: series mostly up to about 92 µM; actives are mostly falling curves and most rising ones were filed inactive; nearly all actives have a fitted effect of over 50% in size)
Procedure, shortened: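 PGC/ERR cell line, 2,000 cells/well, pre-incubated 6 hours at 37 C, then exposed to compounds for 18 hours at 37 C; luciferase read with One-Glo luminescence after 30 min at room temperature.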

[11] = qHTS assay to identify small molecule agonists of the estrogen related receptor signaling pathway with the pleiotropic PPARgamma coactivator (PGC) from Tox21 10K library (AID 1224842); note: nearly all actives have a fitted effect of over 15% in size
Procedure, shortened: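 PGC/ERR reporter cells (NTP line) were seeded 2,000 per well, rested 6 h at 37 C/5% CO2, then pin-dosed with compounds in DMSO for 18 h at 37 C; luciferase read by One-Glo luminescence after 30 min at room temperature.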

SMILES | Potency [1] | Potency [2] | Potency [3] | Potency [4] | Potency [5] | Potency [6] | Potency [7] | Potency [8] | Potency [9] | Potency [10] | Potency [11]
Nc1ccccc1 | inactive | inactive | inactive | inactive | inactive | inactive | inactive | – | – | – | –
Nc1ccc(-c2ccc(N)c(Cl)c2)cc1Cl | inactive | inactive | 54.5 µM (active) | inactive | inactive | inactive and 27.3 µM (active) | inactive | 35.8 µM (active) and 33.2 µM (active) and 12.6 µM (active) | – | – | –
CC(Cl)(Cl)C(=O)O | inactive | inactive | inactive | inactive | inactive | inactive | inactive | inactive | – | – | –
CCCCCC[n+]1ccccc1 | 55.5 µM (active) and 49.3 µM (active) and inactive | inactive | inactive | inactive | inactive | inactive | – | inactive | – | – | –
O=C(O)CC(O)(CC(=O)O)C(=O)O | inactive | inactive | inactive | inactive | inactive | inactive | – | inactive | – | – | –
O=C(O)c1nc(Cl)ccc1Cl | inactive | inactive | inactive | inactive | inactive | inactive | inactive | inactive | – | – | –
COP(=O)(OC)OC=C(Cl)Cl | inactive | inactive | inactive | inactive | inactive | inactive | – | inactive | – | – | –
CN(C)[C@@H]1C(=O)C(C(N)=O)=C(O)[C@@]2(O)C(=O)C3=C(O)c4c(O)cccc4[C@@](C)(O)[C@H]3[C@H](O)[C@@H]12 | inactive | inactive | inactive | inactive | inactive | inactive | inactive | inactive | – | – | –
O=C(O)COc1ccc(Cl)cc1Cl | inactive | inactive | inactive | inactive | inactive | inactive | – | inactive | – | – | –
C=CCOC(Cn1ccnc1)c1ccc(Cl)cc1Cl (stereo not drawn) | inactive | inactive | 30.7 µM (active) and 48.6 µM (active) and 29.8 µM (active) | – | 61.1 µM (active) | 48.6 µM (active) and inactive | inactive | inactive | 38.7 µM (active) and 48.6 µM (active) and inactive | – | –
CCCC[N+]1(C)CCCC1 | inactive | inactive | inactive | inactive | inactive | inactive | – | inactive | – | – | –
O=c1[nH]c(=O)n(Cl)c(=O)n1Cl | inactive | inactive | inactive | inactive | inactive | inactive | – | inactive | – | inactive | inactive
O=C(O)C(Cl)Cl | inactive | inactive | inactive | inactive | inactive | inactive | inactive | inactive | – | – | –
CCCCCCCCCCCCn1cc[n+](C)c1 | – | 49 µM (active) and inactive | – | – | – | – | – | inactive | – | – | –
CCCCCCCCCCCCCC[P+](CCCCCC)(CCCCCC)CCCCCC | 8.75 µM (active) and 15.6 µM (active) | 27.4 µM (active) and 27.5 µM (active) and inactive | 17.3 µM (active) and 24.5 µM (active) | 7.73 µM (active) and 9.77 µM (active) | 12.2 µM (active) and 13.8 µM (active) | 21.8 µM (active) and 21.9 µM (active) | inactive | inactive | – | – | –
CCC[N+]1(C)CCCC1 | inactive | inactive | inactive | inactive | inactive | inactive | – | inactive | – | – | –
CC(=O)O | inactive | inactive | inactive | inactive | inactive | inactive | – | – | – | – | –
CCCCn1cc[n+](C)c1C | inactive | inactive | inactive | inactive | inactive | inactive | – | inactive | – | – | –
CC[N+]1(C)CCCC1 | inactive | inactive | inactive | inactive | inactive | inactive | – | inactive | – | – | –
O=S(=O)(O)O | inactive | inactive | inactive | inactive | inactive | inactive | – | – | – | – | –
CCCCn1cc[n+](C)c1 | inactive | inactive | inactive | inactive | inactive | inactive | – | – | – | – | –
